Legend:
Experiment in all cases: log2 ratio of Biotin-Ahx-Ub-VS probe labelling (fragment/DMSO); higher = less target engagement (more negative = stronger competition), active = hit call of the paper (q ≤ 0.05, log2 ratio ≤ -1)
Conditions in all cases: compound concentration: 200 uM; treatment time: 3 h
OTUD6B = biological target: T1, OTUD6B (UniProt Q8N6M0)
T1 sequence (whole entry): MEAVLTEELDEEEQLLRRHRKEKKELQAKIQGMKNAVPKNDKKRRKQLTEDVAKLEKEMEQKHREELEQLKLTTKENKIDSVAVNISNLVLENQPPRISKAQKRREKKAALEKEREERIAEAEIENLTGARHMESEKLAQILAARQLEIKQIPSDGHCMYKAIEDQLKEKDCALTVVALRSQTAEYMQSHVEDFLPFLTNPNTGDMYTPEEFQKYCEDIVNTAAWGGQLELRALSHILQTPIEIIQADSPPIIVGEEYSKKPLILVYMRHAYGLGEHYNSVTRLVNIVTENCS
Method in brief: (§1)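 HEK293T lysate (495 µg per sample, in Tris/CHAPS/IGEPAL buffer with protease inhibitors) was exposed in triplicate for 3 h to fragment at 200 µM or to vehicle, then to Biotin-Ahx-Ub-VS at 0.5 µM final for 1 h. Labelled DUBs were enriched on NeutrAvidin, digested with LysC and trypsin, and analysed by diaPASEF LC-MS/MS. Spectronaut label-free quantities were normalised to the global median, and values are average log2 ratios of fragment over vehicle from an unpaired t-test. Only proteins with ≥2 unique peptides were used.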

OTUD7B = biological target: T2, OTUD7B (UniProt Q6GQQ9)
T2 sequence (whole entry): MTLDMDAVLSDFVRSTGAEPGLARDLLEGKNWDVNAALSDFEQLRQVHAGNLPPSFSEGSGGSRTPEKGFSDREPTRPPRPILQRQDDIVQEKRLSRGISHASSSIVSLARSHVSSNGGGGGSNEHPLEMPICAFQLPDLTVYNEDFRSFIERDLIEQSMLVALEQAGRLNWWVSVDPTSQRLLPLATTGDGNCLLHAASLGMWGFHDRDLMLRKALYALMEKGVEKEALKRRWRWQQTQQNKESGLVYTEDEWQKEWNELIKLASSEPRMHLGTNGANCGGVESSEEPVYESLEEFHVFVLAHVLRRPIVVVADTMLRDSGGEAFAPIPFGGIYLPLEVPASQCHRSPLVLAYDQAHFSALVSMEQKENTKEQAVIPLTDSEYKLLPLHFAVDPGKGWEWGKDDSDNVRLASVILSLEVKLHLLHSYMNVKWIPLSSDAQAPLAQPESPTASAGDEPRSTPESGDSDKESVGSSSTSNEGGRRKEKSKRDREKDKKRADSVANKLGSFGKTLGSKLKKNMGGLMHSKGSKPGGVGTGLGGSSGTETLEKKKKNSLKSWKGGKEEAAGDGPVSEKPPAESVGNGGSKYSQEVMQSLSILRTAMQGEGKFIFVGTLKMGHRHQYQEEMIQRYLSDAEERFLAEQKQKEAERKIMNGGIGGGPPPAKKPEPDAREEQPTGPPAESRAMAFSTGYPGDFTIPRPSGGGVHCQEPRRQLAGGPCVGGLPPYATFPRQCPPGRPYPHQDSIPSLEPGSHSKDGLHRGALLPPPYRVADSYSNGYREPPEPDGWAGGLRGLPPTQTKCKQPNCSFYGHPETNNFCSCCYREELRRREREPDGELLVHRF
Method in brief: as §1

PRPF8 = PRPF8 (UniProt Q6P2Q9)
Method in brief: as §1

PSMD7 = biological target: T3, PSMD7 (UniProt P51665)
T3 sequence (whole entry): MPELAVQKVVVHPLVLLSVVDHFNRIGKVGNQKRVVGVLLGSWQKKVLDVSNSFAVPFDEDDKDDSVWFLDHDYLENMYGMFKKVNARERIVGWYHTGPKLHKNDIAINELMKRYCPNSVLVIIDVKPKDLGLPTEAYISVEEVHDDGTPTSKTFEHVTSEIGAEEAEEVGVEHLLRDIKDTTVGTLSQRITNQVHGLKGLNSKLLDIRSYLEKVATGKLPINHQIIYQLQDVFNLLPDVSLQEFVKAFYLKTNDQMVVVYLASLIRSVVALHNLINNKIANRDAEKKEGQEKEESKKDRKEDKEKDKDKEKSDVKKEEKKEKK
Method in brief: as §1

UCHL1 = UCHL1 (UniProt P09936)
Method in brief: as §1

UCHL3 = biological target: T4, UCHL3 (UniProt P15374)
T4 sequence (whole entry): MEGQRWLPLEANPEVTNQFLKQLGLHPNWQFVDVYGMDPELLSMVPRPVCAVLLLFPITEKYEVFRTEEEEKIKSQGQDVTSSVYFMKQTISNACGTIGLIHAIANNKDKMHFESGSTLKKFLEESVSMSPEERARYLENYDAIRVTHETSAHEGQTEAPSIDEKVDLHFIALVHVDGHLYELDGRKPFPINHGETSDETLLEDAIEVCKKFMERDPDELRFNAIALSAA
Method in brief: as §1

UCHL5 = biological target: T5, UCHL5 (UniProt Q9Y5K5)
T5 sequence (whole entry): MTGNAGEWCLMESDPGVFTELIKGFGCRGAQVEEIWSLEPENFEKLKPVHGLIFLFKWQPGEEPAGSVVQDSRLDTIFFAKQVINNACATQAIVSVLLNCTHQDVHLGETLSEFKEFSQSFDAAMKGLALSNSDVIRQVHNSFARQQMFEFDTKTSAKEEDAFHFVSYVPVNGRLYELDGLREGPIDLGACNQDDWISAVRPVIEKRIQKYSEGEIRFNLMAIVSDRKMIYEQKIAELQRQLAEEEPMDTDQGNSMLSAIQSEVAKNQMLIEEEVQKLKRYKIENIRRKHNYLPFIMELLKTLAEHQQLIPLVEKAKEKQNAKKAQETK
Method in brief: as §1

USP10 = USP10 (UniProt Q14694)
Method in brief: as §1

USP15 = biological target: T6, USP15 (UniProt Q9Y4E8)
T6 sequence (whole entry): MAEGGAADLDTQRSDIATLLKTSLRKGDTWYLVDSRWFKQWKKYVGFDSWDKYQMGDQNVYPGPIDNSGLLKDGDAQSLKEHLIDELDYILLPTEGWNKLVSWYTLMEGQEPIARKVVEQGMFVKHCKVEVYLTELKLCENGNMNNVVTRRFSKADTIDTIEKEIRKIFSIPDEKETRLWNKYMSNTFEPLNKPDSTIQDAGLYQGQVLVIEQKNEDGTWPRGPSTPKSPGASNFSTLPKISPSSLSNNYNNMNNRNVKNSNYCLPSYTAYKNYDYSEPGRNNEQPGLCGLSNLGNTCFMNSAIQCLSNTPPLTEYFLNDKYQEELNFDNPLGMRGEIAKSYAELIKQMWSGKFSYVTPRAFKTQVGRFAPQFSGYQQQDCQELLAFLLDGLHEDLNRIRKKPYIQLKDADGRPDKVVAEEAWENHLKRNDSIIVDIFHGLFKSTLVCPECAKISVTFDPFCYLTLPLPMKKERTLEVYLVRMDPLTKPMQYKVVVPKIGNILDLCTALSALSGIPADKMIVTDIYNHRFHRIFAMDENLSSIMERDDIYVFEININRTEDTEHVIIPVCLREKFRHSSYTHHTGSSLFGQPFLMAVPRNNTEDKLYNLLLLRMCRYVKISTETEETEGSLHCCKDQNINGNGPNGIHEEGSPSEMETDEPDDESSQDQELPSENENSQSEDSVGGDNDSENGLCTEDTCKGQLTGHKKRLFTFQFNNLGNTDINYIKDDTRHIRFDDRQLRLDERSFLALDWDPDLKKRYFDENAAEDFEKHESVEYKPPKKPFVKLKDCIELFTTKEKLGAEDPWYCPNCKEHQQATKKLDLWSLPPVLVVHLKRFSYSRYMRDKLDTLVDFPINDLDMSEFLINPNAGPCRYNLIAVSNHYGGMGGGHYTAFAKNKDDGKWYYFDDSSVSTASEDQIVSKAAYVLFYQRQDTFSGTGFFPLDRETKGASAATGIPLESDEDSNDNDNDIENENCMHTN
Method in brief: as §1

USP16 = USP16 (UniProt Q9Y5T5)
Method in brief: as §1

Measured: log2 ratio of Biotin-Ahx-Ub-VS probe labelling

UCHL1, sequence (P09936 whole entry, looked up): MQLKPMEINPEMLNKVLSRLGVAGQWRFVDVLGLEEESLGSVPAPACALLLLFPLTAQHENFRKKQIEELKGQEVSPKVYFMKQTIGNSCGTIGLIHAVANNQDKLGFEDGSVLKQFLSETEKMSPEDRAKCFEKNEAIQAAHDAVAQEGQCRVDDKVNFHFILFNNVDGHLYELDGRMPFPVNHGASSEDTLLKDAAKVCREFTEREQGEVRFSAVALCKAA
USP16, sequence (Q9Y5T5 whole entry, looked up): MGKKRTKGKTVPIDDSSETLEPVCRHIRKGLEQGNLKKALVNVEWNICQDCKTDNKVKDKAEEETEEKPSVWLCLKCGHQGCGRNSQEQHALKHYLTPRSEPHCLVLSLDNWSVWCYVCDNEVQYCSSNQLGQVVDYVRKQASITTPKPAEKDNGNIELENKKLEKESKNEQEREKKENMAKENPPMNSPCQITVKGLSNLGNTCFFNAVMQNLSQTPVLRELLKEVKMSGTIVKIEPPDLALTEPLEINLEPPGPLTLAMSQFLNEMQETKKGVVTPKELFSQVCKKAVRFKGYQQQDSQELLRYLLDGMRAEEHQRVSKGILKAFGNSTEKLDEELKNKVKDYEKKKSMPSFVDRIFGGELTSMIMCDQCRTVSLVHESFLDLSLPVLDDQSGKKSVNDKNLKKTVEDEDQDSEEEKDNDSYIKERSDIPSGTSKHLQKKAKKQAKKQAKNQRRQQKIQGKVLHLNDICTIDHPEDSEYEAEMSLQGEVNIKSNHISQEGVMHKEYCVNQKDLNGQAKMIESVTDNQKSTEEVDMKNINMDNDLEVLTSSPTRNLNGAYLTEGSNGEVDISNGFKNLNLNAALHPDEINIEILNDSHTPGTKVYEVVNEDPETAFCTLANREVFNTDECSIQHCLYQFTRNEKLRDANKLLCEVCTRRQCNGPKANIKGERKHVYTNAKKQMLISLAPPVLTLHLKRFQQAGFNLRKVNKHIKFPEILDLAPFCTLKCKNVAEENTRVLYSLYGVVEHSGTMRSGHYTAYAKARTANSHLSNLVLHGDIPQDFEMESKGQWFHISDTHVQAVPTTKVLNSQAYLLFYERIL
USP10, sequence (Q14694 whole entry): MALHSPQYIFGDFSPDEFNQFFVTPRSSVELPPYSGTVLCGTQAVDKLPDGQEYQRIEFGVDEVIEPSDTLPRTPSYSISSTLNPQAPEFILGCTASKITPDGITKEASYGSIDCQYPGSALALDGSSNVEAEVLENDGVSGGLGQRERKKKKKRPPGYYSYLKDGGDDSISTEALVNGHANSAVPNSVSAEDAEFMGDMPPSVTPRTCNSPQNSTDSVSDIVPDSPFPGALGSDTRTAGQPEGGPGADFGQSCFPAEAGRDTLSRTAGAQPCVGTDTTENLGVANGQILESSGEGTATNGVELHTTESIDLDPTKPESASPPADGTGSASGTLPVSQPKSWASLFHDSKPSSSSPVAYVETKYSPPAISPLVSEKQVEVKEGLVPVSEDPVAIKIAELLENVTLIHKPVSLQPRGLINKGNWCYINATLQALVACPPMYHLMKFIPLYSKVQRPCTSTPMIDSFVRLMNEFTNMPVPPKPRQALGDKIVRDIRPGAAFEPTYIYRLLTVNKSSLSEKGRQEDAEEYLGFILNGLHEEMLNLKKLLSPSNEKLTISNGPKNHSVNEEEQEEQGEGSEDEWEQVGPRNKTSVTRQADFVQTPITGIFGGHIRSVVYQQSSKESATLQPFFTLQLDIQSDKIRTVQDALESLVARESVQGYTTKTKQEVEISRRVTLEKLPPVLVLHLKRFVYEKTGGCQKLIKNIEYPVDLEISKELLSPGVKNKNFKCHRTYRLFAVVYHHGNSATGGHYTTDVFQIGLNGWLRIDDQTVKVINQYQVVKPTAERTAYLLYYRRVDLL

CCc1c[nH]c(CNC(=O)CCl)n1.Cl
active: UCHL1 -1.33
inactive: OTUD6B -0.246 | OTUD7B -0.369 | PRPF8 0.073 | PSMD7 -0.469 | UCHL3 0.0893 | UCHL5 -0.335 | USP10 -0.218 | USP15 -0.538 | USP16 -0.0099
